# Compound activity (PubChem)
# S2 tox = reduces viability in counter-screen for ATXN expression inhibitors; Potency, µM (doses to about 56.7 µM), actives largely listed as cytotoxic; S2 cells (HEK-293 line with an ATXN2-luciferase reporter) viability, CellTiter-Fluor protease fluorescence, 24 h; hit rate 0.49% among 400,000; further: nearly all actives have a fitted effect of over 40% in size
# ATXN2 expr inh = inhibitors of ATXN2 expression. Potency, µM (titrated, usually from 57 µM), without a hit: at the highest dose activity change, negative = inhibition, hits mostly inhibitors. HEK-293 ATXN2-luciferase reporter, luminescence, 24 h. hit rate 0.72% among 360,000; further: on the % scale 0 is the no-effect control and ±100 the full control effect; nearly all actives have a fitted effect of over 55% in size
#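 ATXN2-luciferase reporter cells (luciferase flanked by upstream and downstream ATXN2 gene portions) were treated 24 h at 37 °C with compounds at up to 57 uM. SteadyGlo luminescence gave expression; GF-AFC fluorescence gave viability.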
# VP16 counter = Gal4-VP16 reporter inhibition counter-screen; Drosophila S2 Gal4-VP16 UAS-luciferase, luminescence, 20 h; Potency, µM (series often up to 53.6 µM), without a hit: at the top dose activity, negative = inhibition, actives largely listed as inhibitors; hit rate 3.5% among 310,000; AID 2546;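 further: Gal4-VP16 expression switched on by copper sulfate through the metallothionein promoter; on the % scale 0 is the no-effect control and ±100 the full control effect; nearly all actives have a fitted effect of over 50% in size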
# HepG2 tox = counter-screen for TGF-b inhibitors: cytotoxicity in HepG2 cells. AID 588856. hit rate 0.76% among 410,000. HepG2 CAGA-GFP viability, ATP luminescence, 18 h. Potency, µM (top dose mostly 46.1 µM), without a hit: at the highest dose activity change, negative = cytotoxicity, most hits filed as cytotoxic
#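 HepG2 CAGA-GFP cells (1000/well, DMEM with 1% FBS) received compound, then TGF-beta at 500 pg/mL final, and were incubated 18 hours at 37 degrees C. Viability was read by CellTiter-Glo luminescence. Media-only wells were set as complete cell-killing and DMSO as no toxicity.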
# RORgamma inh = inhibitors of mouse ROR gamma transcriptional activity. P51450. hit rate 5.4% among 310,000. AID 2551. Potency, µM (doses to about 53.6 µM), inactives show at the highest dose activity change, negative = inhibition, hits mostly inhibitors. Drosophila S2 Gal4-RORgamma UAS-luciferase reporter, 20 h; further: on the % scale 0 is the no-effect control and ±100 the full control effect; nearly all actives have a fitted effect of over 60% in size
# Target sequence (P51450 whole entry, looked up, the tested form may be a part): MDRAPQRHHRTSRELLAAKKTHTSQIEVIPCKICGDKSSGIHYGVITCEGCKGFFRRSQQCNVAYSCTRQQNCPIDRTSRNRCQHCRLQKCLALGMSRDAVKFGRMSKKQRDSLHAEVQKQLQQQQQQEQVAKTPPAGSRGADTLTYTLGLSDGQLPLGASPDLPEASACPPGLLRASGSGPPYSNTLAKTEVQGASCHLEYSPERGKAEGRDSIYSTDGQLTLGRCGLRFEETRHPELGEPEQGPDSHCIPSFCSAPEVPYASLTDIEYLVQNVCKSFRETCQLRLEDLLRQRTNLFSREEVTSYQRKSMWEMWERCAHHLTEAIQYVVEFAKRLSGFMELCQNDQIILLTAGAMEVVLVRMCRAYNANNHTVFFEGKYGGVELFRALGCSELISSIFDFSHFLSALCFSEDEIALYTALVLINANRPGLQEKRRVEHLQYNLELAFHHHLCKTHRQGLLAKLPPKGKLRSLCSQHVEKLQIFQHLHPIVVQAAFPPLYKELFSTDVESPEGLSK
#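 ROR gamma transcriptional activity was tracked as Gal4-UAS luciferase output in stably transfected Drosophila Schneider cells, with compound added 1 hr before 700 uM copper sulfate induction and a 20 hr ambient-temperature incubation.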
# TGFb inhibitor = TGF-b pathway inhibition. HepG2 CAGA-GFP TGF-b/SMAD3 reporter, GFP fluorescence, 18 h; TGF-beta stimulated, 500 pg/mL final. Potency, µM (top dose mostly 46.1 µM), inactives show top-dose activity, negative = inhibition, actives largely listed as inhibitors. hit rate 1.2% among 410,000; further: on the % scale 0 is the no-effect control and ±100 the full control effect; nearly all actives have a fitted effect of over 65% in size
#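 Per well, imaged GFP fluorescence of HEPG2 CAGA-GFP cells gives the signal; cells get compound, then TGF-beta (500 pg/mL final), 18 h at 37 degrees C; %Activity versus -TGF-beta and +DMSO controls.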
# * marks the source's active call; other numbers are inactive results; i = inactive; ? = inconclusive; · = no result shown; [ ] = remark or other dose. Only some compounds are listed: those with a hit (about 6.3% of all), similar ones and a draw of the others. The call rests on the fitted dose curve; in most records, active means well fitted curve in the direction sought with a large enough effect; inconclusive means small, poorly fitted or top-dose-only effect, or another doubt; inactive means no such curve, though single readings can be large; an effect the other way counts as inactive or inconclusive. Potency means the concentration at half of the fitted maximal effect.
SMILES,S2 tox,ATXN2 expr inh,VP16 counter,HepG2 tox,RORgamma inh,TGFb inhibitor
COc1ccc(S(=O)(=O)NCc2ccccn2)cc1C,i,·,·,-1%,·,-9%
CC(=O)N/N=C/c1cc(C(C)(C)C)cc(/C=N/NC(C)=O)c1O,·,?,14µM*,-7%,2.8µM*,-5%
Nc1c(S(=O)(=O)c2ccccc2)cnc2c(-c3ccc(F)cc3)cnn12,i,-6%,10µM*,-15%,4.5µM*,7%
CCOC(=O)Cn1c(=NC(=O)c2cc(-c3cccs3)nc3ccccc23)sc2cc(S(N)(=O)=O)ccc21,i,?,11µM*,-9%,16µM*,10%
Cc1ccc(/C=C2\SC(=S)N(CC3CCCO3)C2=O)o1 (configuration not stated),?,-21%,?,12%,13µM*,-13%
Cc1nn(-c2ccc(N3CCCC3)nn2)c(C)c1CCC(=O)Nc1ccc(F)c(Cl)c1,·,·,·,-28%,·,?
FC(F)(F)c1ccccc1Cc1c(-c2ccc(Cl)cc2)nc2ccc(Cl)cn12,i,58%,·,-40%,·,?
CC(=O)OC[C@H]1O[C@@](COC(C)=O)(O[C@H]2O[C@H](COC(C)=O)[C@@H](OC(C)=O)[C@H](OC(C)=O)[C@H]2OC(C)=O)[C@@H](OC(C)=O)[C@@H]1OC(C)=O,i,9%,3%,·,-1%,·
O=C(O)c1ccc(CNC(=O)c2ccc3c(c2)C(=O)N(Cc2cccnc2)C3=O)cc1,i,-9%,-18%,-8%,-6%,1%
Nc1c2c(nc3sc4c(c13)CCCC4)-c1ccccc1CC2,i,109%,10µM*,-14%,?,?
CCN=C1NN=C(c2ccc(C)cc2)CS1,i,-26%,?,-16%,11µM*,-20%
c1ccc2nccnc2c1,·,·,·,4µM*,·,2.8µM*
CCCCCC(=O)O[C@@]1(C(C)=O)CCC2C3CCC4=CC(=O)CC[C@@]4(C)C3CC[C@]21C (some centres not stated),·,·,-11%,·,33%,·
COc1cc(/C=c2\[nH]c(=O)/c(=C/c3cc(OC)c(OC)c(OC)c3)[nH]c2=O)cc(OC)c1OC,·,·,·,5%,·,2%
COc1ccc(CNC(=S)Nc2ccccc2C)cc1,i,4%,10µM*,3%,18µM*,7%
CN(C)S(=O)(=O)c1ccc2c(c1)nnn2CCNC(=O)Nc1ccc(Cl)cc1,?,-17%,·,-16%,·,-2%
CCOc1ccc(N=C(C)Nc2ccc(OCC)cc2)cc1,i,·,·,·,·,·
COc1ccccc1S(=O)(=O)N(C)C[C@H]1OCc2cnnn2CCCC(=O)N([C@H](C)CO)C[C@H]1C,i,1%,·,-2%,·,-1%
FC(F)(F)c1ccc(CSc2nccn2-c2ccccc2)cc1,i,-8%,-9%,0%,?,23%
Cc1cccc(NS(=O)(=O)c2nnc(NC(=O)c3ccc(Cl)cc3)s2)c1,i,7%,-1%,-28%,27%,-25%
CCc1ccccc1S(=O)(=O)Cc1ccc(C(=O)NCCc2ccc(Cl)cc2)o1,·,?,·,-46%,·,11µM*
COc1ccc(-c2ccoc2)cc1C1C2C=CCC(C)C2C(=O)N1Cc1ccccc1 (configuration not stated),·,·,?,-28%,-40%,16µM*
COc1cc2c(cc1NC(=O)COC(=O)Cn1cnc3ccccc31)oc1ccccc12,i,16%,3%[0.365 µM],-13%,2µM*,-8%
COc1ccc(CCNc2nc3cc(OC)c(OC)cc3c3nc(-c4ccccc4)nn23)cc1OC,i,-3%,·,-20%,·,-7%
Fc1ccc(-c2n[nH]c(=S)n2/N=C/c2c[nH]c3ccccc23)cc1,i,-11%,0%,3%,?,-14%
CCOC(=O)c1ccccc1NC(=O)NCc1cccn1Cc1ccc(F)cc1,i,-10%,·,13%,·,-6%
O=C(Nc1ccc(F)c(Cl)c1)c1cc(C2CCCCN2C(=O)CCc2ccccc2)on1 (configuration not stated),?,-3%,·,-26%,·,-24%
